In the supplement of paper PMC10849652:
The full data set covers some 8,800 targets. This sample favours those with a hit. About 0.5% of all pairs of compound and target were hits.

Legend:
Experiment in all cases: log2 fold change, soluble protein after heating vs DMSO (PISA); higher = thermal stabilisation; K562 lysate, 10 uM; active = over 0.2 and 3.5 SD of the protein, either way, in both replicates (recomputed)
erlotinib = compound: C#Cc1cccc(Nc2ncnc3cc(OCCOC)c(OCCOC)cc23)c1 [erlotinib]
In short: (§1)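 Following dounce homogenisation of K562 pellets in PBS pH 7.4 with 1 mM MgCl2, crude extract at 1 mg/mL protein was incubated for 30 min with 10 μM compound. Aliquots were then heated for 3 min over 48°C-58°C and pooled, NP-40 was added to 0.5% at 4°C, and soluble protein was recovered as the supernatant at 21,000xg for 90 min. Channel-sum-equalised TMTpro 16plex LC-MS/MS quantified this protein. Each value, from duplicates, is a log-two fold change in thermal stability relative to solvent controls.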

[1] = compound: C/C(=N\NC(=O)C1=CC(=CC=C1)S(=O)(=O)N2CCOCC2)/C3=C(C=CC(=C3)Cl)O
In short: as §1

[2] = compound: C1=CC(=CC=C1C2=NC3=C(N2)C=C(C=C3)C(=O)N)OC4=CC=C(C=C4)Cl
In short: as §1

[3] = compound: C1=CC2=C(C=CC(=C2)/C=C\3/C(=O)NC(=NCC4=CC=CS4)S3)N=C1
In short: as §1

[4] = compound: C1=CC=C(C=C1)C2=NC(=C(N2)C3=CC=NC=C3)C4=CC(=C(C=C4)Cl)O
In short: as §1

[5] = compound: C1=CC=C2C(=C1)C3=NNC4=CC=CC(=C43)C2=O
In short: as §1

[6] = compound: C1CCN(C1)C(=O)NC2=CC=CC(=C2)NC3=NC=C(C(=N3)NCCC4=CN=CN4)Br
In short: as §1

[7] = compound: C1CN(CCC1(CC2=CC=C(C=C2)Cl)N)C3=NC=NC4=C3C=CN4
In short: as §1

IRAK-1-4 Inhibitor I = compound: C1COCCN1CCN2C3=CC=CC=C3N=C2NC(=O)C4=CC(=CC=C4)[N+](=O)[O-] [IRAK-1-4 Inhibitor I]
In short: as §1

[8] = compound: CC(=O)c1cnc2ccc(-c3cc(Cl)c(O)c(Cl)c3)nc2c1N[C@H]1CC[C@H](CN(C)C)CC1
In short: as §1

ralimetinib = compound: CC(C)(C)Cn1c(N)nc2ccc(-c3[nH]c(C(C)(C)C)nc3-c3ccc(F)cc3)nc21 [ralimetinib]
In short: as §1

[9] = compound: CC(C)(O)CC(=O)NCCn1ccc2ncnc(Nc3ccc(Oc4cccc(C(F)(F)F)c4)c(Cl)c3)c21
In short: as §1

[10] = compound: CC(C)C1=C2N=C(C=C(N2N=C1)NCC3=CC=CC=C3)NCCCCCCN
In short: as §1

[11] = compound: CC1=C(C2=C(C=C1)C(=O)C3=CC=CC=C3N2CCCN)C
In short: as §1

[12] = compound: CC1=C(C=C(C=C1)NC(=O)C2=CC(=CC=C2)C(C)(C)C#N)NC3=CC4=C(C=C3)N=CN(C4=O)C
In short: as §1

[13] = compound: CC1=C(C=C(C=C1)NC(=O)C2=CC(=CC=C2)N(C)C)NC(=O)C3=CC=C(C=C3)O
In short: as §1

[14] = compound: CC1=CC=C(C=C1)SC2=C3C=C(SC3=CN=C2)C(=O)N
In short: as §1

[15] = compound: C1=CC2=NC=CN=C2C=C1/C=C/3\C(=O)NC(=O)S3
In short: as §1

[16] = compound: CC1=C(C(CC(=O)N1)C2=CC=C(C=C2)C(F)(F)F)C(=O)NC3=C(C=C4C(=C3)C=NN4)F
In short: as §1

ibrutinib = compound: C=CC(=O)N1CCC[C@@H](n2nc(-c3ccc(Oc4ccccc4)cc3)c3c(N)ncnc32)C1 [ibrutinib]
In short: as §1

Measured: log2 fold change

CUX1 isoform 2 (UniProt Q13948)
inactive: erlotinib -0.029 | [1] -0.003 | [2] -0.229 | [3] 0.034 | [4] -0.011 | [5] 0.02 | [6] -0.015 | [7] -0.008 | IRAK-1-4 Inhibitor I 0.029 | [8] 0.07 | ralimetinib -0.069 | [9] 0.052 | [10] -0.16 | [11] -0.027 | [12] 0.385 | [13] 0.043 | [14] -0.086

CLPB isoform 2 (UniProt Q9H078)
inactive: erlotinib 0.023 | [1] -0.029 | [2] -0.028 | [3] 0.02 | [15] -0.047 | [4] -0.018 | [5] 0.006 | [6] 0.022 | [7] 0.055 | IRAK-1-4 Inhibitor I -0.002 | [8] -0.016 | ralimetinib 0.002 | [9] -0.024 | [10] -0.006 | [16] 0.002 | [11] -0.054 | [12] -0.011 | [13] 0.025 | [14] 0.012

DNA2 (UniProt P51530)
inactive: erlotinib -0.019 | [1] 0.071 | [2] -0.054 | [3] -0.163 | [4] -0.032 | [5] 0.044 | [6] 0.027 | [7] 0.077 | IRAK-1-4 Inhibitor I -0.033 | ralimetinib 0.016 | [9] 0.029 | [10] -0.06 | [16] -0.007 | [11] 0.002 | [12] -0.02 | [13] 0.001

CLIC2 (UniProt O15247)
Sequence of UniProt O15247 (O15247 whole entry, looked up): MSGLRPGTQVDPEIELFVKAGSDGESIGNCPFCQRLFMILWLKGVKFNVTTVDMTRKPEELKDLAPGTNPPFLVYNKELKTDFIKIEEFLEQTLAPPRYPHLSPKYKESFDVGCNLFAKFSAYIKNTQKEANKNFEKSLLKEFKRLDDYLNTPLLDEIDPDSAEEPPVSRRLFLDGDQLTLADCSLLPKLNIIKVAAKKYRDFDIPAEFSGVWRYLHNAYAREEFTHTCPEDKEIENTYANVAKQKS
inactive: erlotinib 0.036 | [1] 0.022 | [2] -0.005 | [3] -0.03 | [15] -0.014 | [4] -0.014 | [5] -0.014 | [6] 0.019 | [7] 0.015 | IRAK-1-4 Inhibitor I 0.006 | [8] -0.014 | ralimetinib 0.004 | [9] 0.004 | [10] 0.04 | [16] -0.01 | [11] 0.018 | [12] 0.005 | [13] 0.006 | [14] 0.001

DIAPH1 (UniProt H9KV28)
inactive: erlotinib -0.1 | [1] -0.013 | [2] -0.053 | [3] 0.005 | [15] -0.04 | [4] -0.164 | [5] -0.024 | [6] 0.031 | [7] -0.037 | IRAK-1-4 Inhibitor I 0.034 | ibrutinib -0.063 | [8] 0.024 | ralimetinib -0.022 | [9] -0.106 | [10] -0.083 | [16] 0.032 | [12] 0.004 | [13] 0.009 | [14] -0.03

CNTN4 (UniProt Q8IWV2)
Sequence of UniProt Q8IWV2 (Q8IWV2 whole entry, looked up): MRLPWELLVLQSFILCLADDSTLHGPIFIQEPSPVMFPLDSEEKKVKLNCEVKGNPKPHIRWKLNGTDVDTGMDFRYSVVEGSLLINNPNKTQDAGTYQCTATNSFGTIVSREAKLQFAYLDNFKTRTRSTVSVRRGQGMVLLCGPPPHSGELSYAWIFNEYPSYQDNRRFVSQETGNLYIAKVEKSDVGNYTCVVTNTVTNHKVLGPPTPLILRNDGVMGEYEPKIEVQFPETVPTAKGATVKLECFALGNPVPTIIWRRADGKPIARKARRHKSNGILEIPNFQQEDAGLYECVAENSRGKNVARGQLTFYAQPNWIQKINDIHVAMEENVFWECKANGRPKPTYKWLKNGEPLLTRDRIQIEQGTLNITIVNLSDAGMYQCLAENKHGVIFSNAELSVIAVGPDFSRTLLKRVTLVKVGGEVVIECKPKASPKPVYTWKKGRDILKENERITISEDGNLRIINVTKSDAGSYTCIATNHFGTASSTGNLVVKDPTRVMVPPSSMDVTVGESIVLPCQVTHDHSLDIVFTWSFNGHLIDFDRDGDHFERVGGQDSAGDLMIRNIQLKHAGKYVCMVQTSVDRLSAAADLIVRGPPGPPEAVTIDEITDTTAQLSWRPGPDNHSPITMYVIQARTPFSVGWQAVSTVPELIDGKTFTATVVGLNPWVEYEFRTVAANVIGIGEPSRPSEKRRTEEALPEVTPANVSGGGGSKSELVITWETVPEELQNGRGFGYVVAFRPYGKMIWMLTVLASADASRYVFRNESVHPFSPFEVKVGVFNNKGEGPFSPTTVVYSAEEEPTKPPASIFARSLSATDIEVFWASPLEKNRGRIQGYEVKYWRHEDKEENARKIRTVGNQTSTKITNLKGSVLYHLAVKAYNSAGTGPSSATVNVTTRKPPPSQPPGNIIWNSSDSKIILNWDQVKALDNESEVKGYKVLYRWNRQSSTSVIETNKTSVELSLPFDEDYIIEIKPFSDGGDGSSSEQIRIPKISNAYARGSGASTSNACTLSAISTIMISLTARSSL
inactive: erlotinib 0.053 | [1] 0.063 | [2] 0.138 | [3] -0.03 | [15] 0.053 | [4] 0.046 | [5] -0.203 | [6] -0.124 | [7] 0.138 | IRAK-1-4 Inhibitor I 0.119 | ibrutinib -0.043 | [8] -0.154 | ralimetinib -0.286 | [9] -0.341 | [10] 0.094 | [16] -0.077 | [12] 0.312 | [13] -0.039 | [14] -0.141

CLCN3 (UniProt P51790)
inactive: erlotinib -0.047 | [1] 0.043 | [2] -0.067 | [3] 0.06 | [15] 0.016 | [4] -0.02 | [5] 0.084 | [6] -0.043 | [7] -0.117 | IRAK-1-4 Inhibitor I 0.083 | [8] 0.038 | ralimetinib 0.038 | [9] 0.05 | [10] -0.089 | [16] -0.03 | [11] 0.024 | [12] -0.155 | [13] -0.017 | [14] 0.079

COL6A3 (UniProt P12111)
Sequence of UniProt P12111 (P12111 whole entry, looked up): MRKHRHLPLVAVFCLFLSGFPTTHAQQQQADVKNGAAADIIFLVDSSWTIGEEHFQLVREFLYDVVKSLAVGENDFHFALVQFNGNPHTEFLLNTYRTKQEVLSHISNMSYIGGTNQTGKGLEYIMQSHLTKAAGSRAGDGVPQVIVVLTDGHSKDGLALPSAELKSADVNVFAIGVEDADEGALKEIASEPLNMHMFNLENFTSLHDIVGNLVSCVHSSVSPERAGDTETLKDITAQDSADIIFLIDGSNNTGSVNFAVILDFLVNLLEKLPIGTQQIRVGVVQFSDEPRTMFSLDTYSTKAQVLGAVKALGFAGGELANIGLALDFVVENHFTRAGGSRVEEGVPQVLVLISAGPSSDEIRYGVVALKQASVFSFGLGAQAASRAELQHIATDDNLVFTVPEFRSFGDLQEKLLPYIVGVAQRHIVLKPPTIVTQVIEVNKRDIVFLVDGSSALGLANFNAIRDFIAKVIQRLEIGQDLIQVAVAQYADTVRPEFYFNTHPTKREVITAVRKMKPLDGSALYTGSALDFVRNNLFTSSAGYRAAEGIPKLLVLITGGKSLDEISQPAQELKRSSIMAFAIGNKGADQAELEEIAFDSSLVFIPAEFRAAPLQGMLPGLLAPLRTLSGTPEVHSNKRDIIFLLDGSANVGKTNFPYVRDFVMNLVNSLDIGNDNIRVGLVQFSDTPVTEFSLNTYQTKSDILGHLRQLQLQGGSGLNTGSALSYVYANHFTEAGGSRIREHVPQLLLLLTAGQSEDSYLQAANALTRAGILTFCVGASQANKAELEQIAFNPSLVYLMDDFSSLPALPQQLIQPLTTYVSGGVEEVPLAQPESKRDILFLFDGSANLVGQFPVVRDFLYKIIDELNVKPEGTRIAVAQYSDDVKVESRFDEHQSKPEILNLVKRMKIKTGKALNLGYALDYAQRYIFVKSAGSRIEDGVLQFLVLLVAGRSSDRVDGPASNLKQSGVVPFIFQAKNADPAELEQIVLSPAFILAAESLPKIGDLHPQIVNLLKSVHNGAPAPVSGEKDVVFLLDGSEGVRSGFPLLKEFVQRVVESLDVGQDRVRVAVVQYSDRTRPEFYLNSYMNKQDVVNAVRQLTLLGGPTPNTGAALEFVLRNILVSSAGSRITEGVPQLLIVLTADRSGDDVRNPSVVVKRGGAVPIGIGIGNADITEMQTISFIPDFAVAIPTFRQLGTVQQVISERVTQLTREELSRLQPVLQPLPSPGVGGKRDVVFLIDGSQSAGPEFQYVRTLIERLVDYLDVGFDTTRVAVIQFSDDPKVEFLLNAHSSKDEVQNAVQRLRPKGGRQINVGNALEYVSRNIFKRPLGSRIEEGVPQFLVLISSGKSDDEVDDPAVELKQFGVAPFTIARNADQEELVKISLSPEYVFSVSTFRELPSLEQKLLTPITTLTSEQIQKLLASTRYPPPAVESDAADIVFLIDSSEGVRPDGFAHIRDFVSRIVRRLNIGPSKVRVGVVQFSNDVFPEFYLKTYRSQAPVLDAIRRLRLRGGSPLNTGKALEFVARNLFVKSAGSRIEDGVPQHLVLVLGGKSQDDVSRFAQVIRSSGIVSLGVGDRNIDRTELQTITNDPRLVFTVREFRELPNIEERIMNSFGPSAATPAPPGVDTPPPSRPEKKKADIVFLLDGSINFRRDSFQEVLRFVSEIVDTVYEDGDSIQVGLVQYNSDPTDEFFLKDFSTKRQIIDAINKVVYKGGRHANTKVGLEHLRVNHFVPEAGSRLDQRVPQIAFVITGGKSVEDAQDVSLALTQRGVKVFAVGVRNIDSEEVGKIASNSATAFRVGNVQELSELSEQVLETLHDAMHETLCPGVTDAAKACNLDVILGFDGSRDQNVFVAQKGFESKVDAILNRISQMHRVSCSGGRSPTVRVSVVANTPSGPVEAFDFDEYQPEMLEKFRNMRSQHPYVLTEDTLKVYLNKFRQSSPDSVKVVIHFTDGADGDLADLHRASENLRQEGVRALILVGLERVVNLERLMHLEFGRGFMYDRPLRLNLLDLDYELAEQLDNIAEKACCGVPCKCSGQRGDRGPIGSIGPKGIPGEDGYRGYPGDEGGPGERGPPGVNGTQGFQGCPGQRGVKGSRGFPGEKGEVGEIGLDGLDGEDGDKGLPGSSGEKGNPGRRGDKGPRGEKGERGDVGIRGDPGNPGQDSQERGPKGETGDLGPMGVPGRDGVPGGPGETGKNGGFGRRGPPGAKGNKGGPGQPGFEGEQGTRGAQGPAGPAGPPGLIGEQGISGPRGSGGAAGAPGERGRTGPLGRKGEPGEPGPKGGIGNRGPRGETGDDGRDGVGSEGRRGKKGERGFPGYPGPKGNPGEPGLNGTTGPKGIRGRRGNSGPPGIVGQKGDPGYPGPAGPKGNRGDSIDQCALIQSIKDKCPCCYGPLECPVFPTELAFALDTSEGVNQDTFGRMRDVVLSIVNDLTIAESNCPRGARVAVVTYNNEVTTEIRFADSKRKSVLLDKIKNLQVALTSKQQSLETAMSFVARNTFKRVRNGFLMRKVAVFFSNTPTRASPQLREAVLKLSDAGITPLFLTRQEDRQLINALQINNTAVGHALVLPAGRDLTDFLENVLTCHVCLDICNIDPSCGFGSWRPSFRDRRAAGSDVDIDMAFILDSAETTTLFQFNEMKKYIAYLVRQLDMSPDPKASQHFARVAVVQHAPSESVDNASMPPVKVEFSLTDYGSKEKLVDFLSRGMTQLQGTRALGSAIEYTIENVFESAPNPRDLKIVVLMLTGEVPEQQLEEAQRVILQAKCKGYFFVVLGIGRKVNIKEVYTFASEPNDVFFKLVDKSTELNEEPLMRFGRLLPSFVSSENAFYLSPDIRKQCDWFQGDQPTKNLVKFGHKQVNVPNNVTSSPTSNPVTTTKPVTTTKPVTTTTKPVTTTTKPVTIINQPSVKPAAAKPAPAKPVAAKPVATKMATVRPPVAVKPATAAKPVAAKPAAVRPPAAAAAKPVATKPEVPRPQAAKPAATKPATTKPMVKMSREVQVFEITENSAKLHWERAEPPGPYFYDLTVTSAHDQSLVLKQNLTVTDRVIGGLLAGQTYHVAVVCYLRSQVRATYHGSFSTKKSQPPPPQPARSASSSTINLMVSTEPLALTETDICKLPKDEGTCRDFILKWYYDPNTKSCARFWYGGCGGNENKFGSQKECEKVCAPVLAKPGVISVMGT
active: [13] -0.54
inactive: erlotinib -0.101 | [2] 0.14 | [15] -0.232 | [4] -0.108 | IRAK-1-4 Inhibitor I -0.071 | ibrutinib -0.087 | ralimetinib 0.174 | [9] -0.132 | [10] 0.047 | [16] -0.066 | [11] -0.099 | [12] -0.021

CYP4V2 (UniProt Q6ZWL3)
Sequence of UniProt Q6ZWL3 (Q6ZWL3 whole entry, looked up): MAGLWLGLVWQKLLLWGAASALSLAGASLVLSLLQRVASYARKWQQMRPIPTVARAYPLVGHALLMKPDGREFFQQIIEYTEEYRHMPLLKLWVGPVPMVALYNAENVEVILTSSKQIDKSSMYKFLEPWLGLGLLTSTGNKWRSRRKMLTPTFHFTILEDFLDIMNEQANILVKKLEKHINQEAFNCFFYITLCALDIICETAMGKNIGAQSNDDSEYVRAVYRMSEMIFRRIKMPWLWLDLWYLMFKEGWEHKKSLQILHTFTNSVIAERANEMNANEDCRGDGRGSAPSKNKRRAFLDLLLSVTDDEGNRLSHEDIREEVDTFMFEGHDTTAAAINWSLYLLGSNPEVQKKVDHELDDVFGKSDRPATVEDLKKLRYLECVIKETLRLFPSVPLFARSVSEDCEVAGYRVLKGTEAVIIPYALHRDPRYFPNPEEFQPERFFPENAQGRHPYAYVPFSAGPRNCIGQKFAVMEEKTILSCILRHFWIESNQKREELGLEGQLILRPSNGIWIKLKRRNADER
inactive: erlotinib -0.07 | [2] 0.014 | [15] 0.126 | [4] 0.099 | IRAK-1-4 Inhibitor I 0.074 | ibrutinib 0.157 | [8] 0.129 | ralimetinib 0.058 | [9] -0.095 | [10] -0.004 | [11] -0.022 | [12] 0.02 | [13] 0.015 | [14] 0.015
